Measurements published in ChEMBL document CHEMBL3988442, “University of Dundee, Small-Polar-MMV Screening Library” (2021).
For part of these data: Entries with a potency or affinity are not part of this list.

What was measured:
Design in all cases: scale not given: direction of the effect not stated beside the values
[1] = target: Protein translocase subunit SecA (Escherichia coli (strain K12)) (UniProt P10408); assay: Assay to Identify E. coli SecA ATPase Inhibitors; format: functional; settings: 30 µM
[2] = target: T1, Ubiquitin-activating enzyme e1, putative (Leishmania donovani (strain BPK282A1)) (UniProt E9BSI1); assay: Leishmania donovani Ubiquitin Activating Enzyme (LdE1); format: functional; settings: 30 µM
T1 sequence (whole entry): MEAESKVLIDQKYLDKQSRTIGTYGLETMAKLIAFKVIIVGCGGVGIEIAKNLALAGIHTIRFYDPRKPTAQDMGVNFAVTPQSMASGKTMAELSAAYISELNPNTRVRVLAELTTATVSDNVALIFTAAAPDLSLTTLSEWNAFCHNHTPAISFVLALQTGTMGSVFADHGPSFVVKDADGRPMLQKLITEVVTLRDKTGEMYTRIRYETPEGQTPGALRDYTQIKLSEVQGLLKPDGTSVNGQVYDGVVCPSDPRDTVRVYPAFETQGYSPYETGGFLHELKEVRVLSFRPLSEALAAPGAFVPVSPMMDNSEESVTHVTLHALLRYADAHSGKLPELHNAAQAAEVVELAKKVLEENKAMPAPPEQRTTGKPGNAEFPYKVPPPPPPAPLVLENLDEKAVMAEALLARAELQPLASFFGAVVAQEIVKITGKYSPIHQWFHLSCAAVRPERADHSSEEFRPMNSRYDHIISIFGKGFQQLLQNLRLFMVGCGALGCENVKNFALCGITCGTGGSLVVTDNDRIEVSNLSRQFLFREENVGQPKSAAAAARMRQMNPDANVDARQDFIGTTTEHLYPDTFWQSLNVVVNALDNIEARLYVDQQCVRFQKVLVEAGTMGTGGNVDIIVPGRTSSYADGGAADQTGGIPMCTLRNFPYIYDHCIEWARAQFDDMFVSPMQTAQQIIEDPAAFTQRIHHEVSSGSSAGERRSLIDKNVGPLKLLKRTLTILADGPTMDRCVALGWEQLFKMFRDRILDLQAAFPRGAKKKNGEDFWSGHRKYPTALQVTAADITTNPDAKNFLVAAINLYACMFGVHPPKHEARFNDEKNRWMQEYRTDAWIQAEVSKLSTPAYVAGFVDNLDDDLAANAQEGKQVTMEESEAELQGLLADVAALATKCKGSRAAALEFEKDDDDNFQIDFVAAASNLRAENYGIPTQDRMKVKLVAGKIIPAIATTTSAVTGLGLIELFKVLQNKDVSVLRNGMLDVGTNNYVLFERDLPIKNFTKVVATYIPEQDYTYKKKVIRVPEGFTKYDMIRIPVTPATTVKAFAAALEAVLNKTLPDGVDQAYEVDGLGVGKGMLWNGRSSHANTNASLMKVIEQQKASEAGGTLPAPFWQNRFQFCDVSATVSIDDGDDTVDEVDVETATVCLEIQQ

[3] = target: AMP-activated protein kinase, AMPK (Homo sapiens) (UniProt P54646+O43741+P54619+Q9UGJ0+Q9Y478+Q13131+Q9UGI9); assay: AMP-dependent Kinase enzyme assay. An in vitro enzyme assay that detects ADP turnover that is directly proportional to AMPK activity. This uses naive AMPK that is activated during the assay with MK-8722; format: functional; settings: 30 µM
[4] = target: Sialic acid-binding Ig-like lectin 9 (Homo sapiens) (UniProt Q9Y336); assay: Hs-Siglec9 ALPHAscreen SOP 20170721; settings: 10 µM
Trypanosoma cruzi = assay: Trypanosoma cruzi phosphomannomutase and mannose-1-phosphate guanylyltransferase assay; format: functional; settings: 10 µM
[5] = target: T2, Arginase-2, mitochondrial (Homo sapiens) (UniProt P78540); assay: in vitro enzyme assay to detect the production of urea directly proportional to the activity of Arginase II; format: functional; settings: 33.3 µM; also: in the data most compounds retested in dose-response had high values
T2 sequence (whole entry): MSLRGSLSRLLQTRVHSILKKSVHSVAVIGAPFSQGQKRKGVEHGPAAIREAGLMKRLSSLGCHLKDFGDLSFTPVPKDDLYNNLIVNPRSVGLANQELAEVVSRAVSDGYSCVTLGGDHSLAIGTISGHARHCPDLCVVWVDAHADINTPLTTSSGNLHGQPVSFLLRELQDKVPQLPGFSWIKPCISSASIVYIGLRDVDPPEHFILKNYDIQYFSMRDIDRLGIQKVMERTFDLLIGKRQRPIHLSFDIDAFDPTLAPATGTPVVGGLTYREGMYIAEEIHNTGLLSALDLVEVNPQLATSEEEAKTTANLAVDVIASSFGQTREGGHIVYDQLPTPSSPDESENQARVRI

[6] = target: T3, Proteasome subunit beta (Trypanosoma cruzi) (UniProt O96673); assay: Trypanosoma cruzi proteasome chymotrypsin-like activity (TcProtChymo) assay.; also: in the data most compounds retested in dose-response had high values; format: functional; settings: 9.37 µM
T3 sequence (whole entry): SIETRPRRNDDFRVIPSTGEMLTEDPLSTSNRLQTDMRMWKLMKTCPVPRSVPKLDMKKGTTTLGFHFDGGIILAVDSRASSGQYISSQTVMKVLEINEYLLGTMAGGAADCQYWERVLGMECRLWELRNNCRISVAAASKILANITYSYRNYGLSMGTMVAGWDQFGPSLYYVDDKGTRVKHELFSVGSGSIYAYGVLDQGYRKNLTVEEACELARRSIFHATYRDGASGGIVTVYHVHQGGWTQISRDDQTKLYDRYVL

Homo sapiens = species on record: Homo sapiens; assay: To identify inhibition of the IFN signalling (Jak-Stat) pathway via expression of an eGFP reporter gene under the control of an IFN-stimulated response element (ISRE) containing MxA promoter.; format: functional; settings: 30 µM
[7] = target: T4, Tyrosyl-tRNA synthetase, putative (Trypanosoma cruzi (strain CL Brener)) (UniProt Q4DSP6); assay: Trypanosoma cruzi tyrosyl tRNA synthetase (TcYRS) _High Tyrosine SOP; format: functional; settings: 30 µM; also: in the data most compounds retested in dose-response had high values
T4 sequence (whole entry): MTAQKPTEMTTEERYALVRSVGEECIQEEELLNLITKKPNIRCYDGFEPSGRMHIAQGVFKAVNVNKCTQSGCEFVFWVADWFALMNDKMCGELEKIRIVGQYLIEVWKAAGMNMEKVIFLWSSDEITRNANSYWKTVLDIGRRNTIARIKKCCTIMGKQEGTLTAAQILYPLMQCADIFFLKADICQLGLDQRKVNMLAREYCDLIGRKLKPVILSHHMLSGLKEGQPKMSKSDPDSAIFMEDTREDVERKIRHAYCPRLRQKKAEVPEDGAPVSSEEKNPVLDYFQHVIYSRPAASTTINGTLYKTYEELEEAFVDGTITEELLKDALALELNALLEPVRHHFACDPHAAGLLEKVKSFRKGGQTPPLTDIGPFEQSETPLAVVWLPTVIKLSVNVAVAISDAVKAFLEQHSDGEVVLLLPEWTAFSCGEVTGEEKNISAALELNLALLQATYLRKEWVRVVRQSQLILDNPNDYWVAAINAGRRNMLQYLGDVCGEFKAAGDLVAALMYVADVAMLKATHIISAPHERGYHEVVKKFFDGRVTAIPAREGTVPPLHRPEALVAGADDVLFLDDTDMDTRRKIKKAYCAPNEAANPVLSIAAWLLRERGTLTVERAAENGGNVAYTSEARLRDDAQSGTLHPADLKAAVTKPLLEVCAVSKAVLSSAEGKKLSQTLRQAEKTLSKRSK

[8] = target: T4, Tyrosyl-tRNA synthetase, putative (Trypanosoma cruzi (strain CL Brener)); assay: Trypanosoma cruzi tyrosyl tRNA synthetase (TcYRS) SOP; format: functional; settings: 30 µM
[9] = target: Chromo domain-containing protein 1 (Saccharomyces cerevisiae (strain ATCC 204508 / S288c) (Baker's yeast)) (UniProt P32657); assay: ScCHD-1 Enzyme Inhibition Assay; format: functional; settings: 30 µM; also: in the data most compounds retested in dose-response had high values
Sequence of Chromo domain-containing protein 1 (Saccharomyces cerevisiae (strain ATCC 204508 / S288c) (Baker's yeast)) (P32657 whole entry, the tested form may be a part): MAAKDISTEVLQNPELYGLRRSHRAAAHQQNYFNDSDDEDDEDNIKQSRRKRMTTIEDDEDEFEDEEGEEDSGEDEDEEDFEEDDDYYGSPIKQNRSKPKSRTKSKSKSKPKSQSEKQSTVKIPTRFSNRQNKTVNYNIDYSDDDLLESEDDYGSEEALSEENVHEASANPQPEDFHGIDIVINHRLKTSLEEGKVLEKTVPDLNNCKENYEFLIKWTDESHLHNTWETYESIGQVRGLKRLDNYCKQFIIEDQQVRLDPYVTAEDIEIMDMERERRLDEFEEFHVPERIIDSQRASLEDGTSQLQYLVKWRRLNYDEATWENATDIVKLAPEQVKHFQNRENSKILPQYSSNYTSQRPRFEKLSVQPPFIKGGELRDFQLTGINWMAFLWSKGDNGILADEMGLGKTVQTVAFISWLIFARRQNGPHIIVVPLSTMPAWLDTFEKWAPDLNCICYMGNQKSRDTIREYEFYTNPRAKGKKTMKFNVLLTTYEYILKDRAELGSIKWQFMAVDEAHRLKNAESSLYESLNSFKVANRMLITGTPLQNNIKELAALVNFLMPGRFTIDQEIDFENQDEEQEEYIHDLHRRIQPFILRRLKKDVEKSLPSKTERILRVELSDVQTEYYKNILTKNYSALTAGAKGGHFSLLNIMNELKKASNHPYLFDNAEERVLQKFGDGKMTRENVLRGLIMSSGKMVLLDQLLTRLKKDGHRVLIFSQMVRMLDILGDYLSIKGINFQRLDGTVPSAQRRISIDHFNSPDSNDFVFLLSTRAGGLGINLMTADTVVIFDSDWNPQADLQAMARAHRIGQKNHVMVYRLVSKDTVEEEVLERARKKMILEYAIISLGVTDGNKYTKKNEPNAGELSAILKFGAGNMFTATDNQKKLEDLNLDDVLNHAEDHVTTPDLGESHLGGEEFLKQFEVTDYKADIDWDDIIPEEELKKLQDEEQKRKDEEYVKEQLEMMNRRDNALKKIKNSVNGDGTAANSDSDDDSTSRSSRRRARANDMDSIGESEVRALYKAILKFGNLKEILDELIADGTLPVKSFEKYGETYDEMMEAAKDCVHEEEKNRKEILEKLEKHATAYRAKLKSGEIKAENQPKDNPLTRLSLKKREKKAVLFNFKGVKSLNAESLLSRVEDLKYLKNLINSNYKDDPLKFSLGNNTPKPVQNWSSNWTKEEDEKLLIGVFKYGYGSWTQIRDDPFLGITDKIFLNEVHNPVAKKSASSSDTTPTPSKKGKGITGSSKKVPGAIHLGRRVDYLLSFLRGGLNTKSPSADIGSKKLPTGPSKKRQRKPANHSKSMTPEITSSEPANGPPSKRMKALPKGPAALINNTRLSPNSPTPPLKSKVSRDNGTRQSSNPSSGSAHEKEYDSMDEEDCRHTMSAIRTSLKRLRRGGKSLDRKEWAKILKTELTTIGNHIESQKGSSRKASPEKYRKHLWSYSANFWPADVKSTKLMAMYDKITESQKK

Sequence of Protein translocase subunit SecA (Escherichia coli (strain K12)) (P10408 whole entry): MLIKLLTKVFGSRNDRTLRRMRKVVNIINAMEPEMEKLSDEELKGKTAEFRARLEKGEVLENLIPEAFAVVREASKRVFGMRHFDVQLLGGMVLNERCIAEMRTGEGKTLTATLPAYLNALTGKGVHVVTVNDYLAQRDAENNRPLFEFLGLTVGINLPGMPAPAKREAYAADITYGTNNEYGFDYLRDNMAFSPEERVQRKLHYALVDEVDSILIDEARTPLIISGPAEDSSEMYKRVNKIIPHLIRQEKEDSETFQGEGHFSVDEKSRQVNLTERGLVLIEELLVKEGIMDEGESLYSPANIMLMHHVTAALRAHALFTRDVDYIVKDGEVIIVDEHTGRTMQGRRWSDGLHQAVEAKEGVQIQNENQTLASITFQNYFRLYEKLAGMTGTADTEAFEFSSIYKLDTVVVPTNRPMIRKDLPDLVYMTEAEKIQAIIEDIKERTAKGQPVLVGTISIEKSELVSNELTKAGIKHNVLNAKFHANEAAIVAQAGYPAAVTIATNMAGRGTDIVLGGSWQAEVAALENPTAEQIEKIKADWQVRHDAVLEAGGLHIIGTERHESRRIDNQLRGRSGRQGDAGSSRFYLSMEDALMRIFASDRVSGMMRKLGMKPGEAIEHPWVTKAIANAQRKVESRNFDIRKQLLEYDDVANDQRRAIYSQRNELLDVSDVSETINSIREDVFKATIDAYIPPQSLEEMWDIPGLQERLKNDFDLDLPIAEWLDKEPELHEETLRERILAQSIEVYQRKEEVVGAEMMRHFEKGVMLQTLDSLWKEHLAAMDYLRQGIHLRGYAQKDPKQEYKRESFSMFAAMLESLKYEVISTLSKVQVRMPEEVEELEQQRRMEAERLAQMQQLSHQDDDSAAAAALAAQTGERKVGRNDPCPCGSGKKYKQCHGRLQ
Sequence of Sialic acid-binding Ig-like lectin 9 (Homo sapiens) (Q9Y336 whole entry): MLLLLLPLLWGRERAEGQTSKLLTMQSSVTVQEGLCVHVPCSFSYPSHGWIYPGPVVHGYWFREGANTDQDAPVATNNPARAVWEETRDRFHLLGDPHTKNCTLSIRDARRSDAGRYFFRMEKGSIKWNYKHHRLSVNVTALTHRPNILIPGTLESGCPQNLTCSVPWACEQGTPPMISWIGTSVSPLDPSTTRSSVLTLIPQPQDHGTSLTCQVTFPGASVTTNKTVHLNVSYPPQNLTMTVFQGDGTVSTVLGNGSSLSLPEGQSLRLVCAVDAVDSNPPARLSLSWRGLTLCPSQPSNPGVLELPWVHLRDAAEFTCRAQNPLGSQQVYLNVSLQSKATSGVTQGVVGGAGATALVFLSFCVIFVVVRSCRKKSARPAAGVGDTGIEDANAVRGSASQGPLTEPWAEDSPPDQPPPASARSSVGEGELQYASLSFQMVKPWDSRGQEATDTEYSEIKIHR

Compound	Percent Effect [1]	Percent Effect [2]	Percent Effect [3]	Percent Effect [4]	Percent Effect (Trypanosoma cruzi)	Percent Effect [5]	Percent Effect [6]	Percent Effect (Homo sapiens)	Percent Effect [7]	Percent Effect [8]	Percent Effect [9]
Cc1ccoc1C(=O)NC1CCN(Cc2csc3c(F)cccc23)CC1	-4.82%	-1.27%	-4.47%	-1.87%	-0.308%	-3.66%	9.61%	17.2%	6.25%	10.1%	-13.8%
CCOCC(=O)N1C[C@@H]2COC[C@H](c3nc(C)no3)[C@@H]2C1	-1.23%	-5.41%	5.84%	-1.1%	0.586%	2.5%	9.21%	1.97%	-15.8%	-1.22%	-2.33%
CCOC(=O)NC(CNC(=O)c1ncccn1)CC(C)C (stereo unspecified)	-3.7%	8.11%	-1.89%	31.5%	5.96%	13.7%	11.8%	-4.96%	4.3%	13.6%	-6.28%
CCC1CN(C(=O)Nc2cnc3c(cnn3C(C)C)c2)CCO1 (stereo unspecified)	0.162%	13.5%	-1.29%	10.7%	-5.48%	0.554%	17.6%	22.8%	6.93%	18.3%	-2.08%
COC(=O)Cn1cccc(S(=O)(=O)N2CCC(C)CC2)c1=O	-2.33%	20%	-5.59%	-8.73%	2.75%	92.1%	14.8%	15.8%	2.12%	10.3%	-10.4%
CCCSCC(=O)Nc1ncn(CC(=O)NCc2ccccc2)n1	-2.05%	8%	-1.58%	7.45%	3.6%	13.5%	12.9%	4.31%	6.01%	16.1%	-6.22%
CN(C)S(=O)(=O)c1ccc(OCCNCCn2cccn2)cc1	-6.54%	1.27%	2.35%	-1.53%	-1.13%	1.5%	5.15%	11.8%	-1.04%	-12.7%	-41.4%
O=C(C1CC1)N1CCC(c2nc(O)c3c(n2)CCN(C2CCCC2)C3)C1 (stereo unspecified)	-5.51%	13.3%	6.57%	-6.26%	-4.33%	1.17%	5.55%	11.8%	1.06%	6.41%	-7.54%
Cc1ccc(CNC(C)c2ccc3[nH]c(=O)[nH]c3c2)s1 (stereo unspecified)	-3.59%	13.5%	-7.56%	14%	5%	-5.61%	-0.721%	14.9%	2.46%	11.1%	-6.23%
CCCc1cc(=O)[nH]c2nnc(SCC(=O)NCc3ccc(C)cc3)n12	-0.143%	13.7%	-0.135%	6.56%	3.33%	13.6%	20.2%	16.9%	6.45%	17.5%	-7.5%
Cc1noc(C)c1CNC(=O)N1CCC(CO)CC1	-1.26%	13.7%	-4.05%	6.04%	2.18%	-1.2%	7.62%	23.9%	7.29%	16.1%	-0.505%
Cc1nc(C)n(CC2CCCN2CC(=O)Nc2cc(C(C)C)no2)n1 (stereo unspecified)	-3.86%	18.4%	-3.35%	10.4%	1.03%	-0.36%	8.21%	22.5%	4.43%	16.1%	-3.86%
CN(Cc1ccccc1O)C(=O)NC1CCCN(c2ncccn2)C1 (stereo unspecified)	-1.53%	15.8%	0.343%	-3.02%	-7.89%	-1.53%	6.01%	26.3%	2.45%	7.32%	-8.65%
Cc1ccc(CN2CC(C(=O)N3CCCC3)C3(CCOCC3)C2)s1 (stereo unspecified)	0.462%	0%	0.717%	0.63%	-5.41%	-54.3%	2.05%	5.33%	2.08%	0%	-4.71%
CC(C)Oc1ncc(C(=O)N2CCC(NC(=O)C3CC3)CC2)cc1Cl	-5.61%	-2.74%	-0.0193%	-3.72%	-5.56%	-0.798%	12.8%	5.13%	0%	6.17%	-0.607%
Cn1cnc2c1C(COCC1CCOCC1)CN(C1CCOCC1)C2 (stereo unspecified)	-3.42%	13.3%	10.9%	4.02%	-2.76%	3.96%	6.96%	-11.2%	5.32%	11.5%	-4.46%
CCn1cc(NC(=O)NC2CCCc3c2cnn3CCO)cn1 (stereo unspecified)	-1.35%	5.33%	-2.07%	4.11%	-1.07%	1.56%	9.77%	4.28%	4.92%	11.1%	-14.2%
CCn1nc(C)c2nc(C(C)C)nc(N3CCCCC3)c21	-3.55%	2.6%	1.61%	3.47%	-5.8%	-9.65%	1.5%	5.04%	3.23%	6.17%	-0.27%
CCc1nc(C2CCCN(C(=O)c3cnn(CC)c3)C2)no1 (stereo unspecified)	-7.03%	0%	3.03%	-1.97%	-5.16%	1.18%	5.66%	-8.3%	1.06%	5.2%	-2.87%
COc1ccc(C(=O)N2CCCC(C)C2)cc1F (stereo unspecified)	-4.09%	24.3%	-19.3%	-3.4%	2.17%	-15.6%	16.2%	18.6%	4.43%	18.5%	-9.54%
c1ccc(CN2CC[C@@H]3O[C@H](COCc4ccncc4)CC[C@@H]32)nc1	-0.0418%	10.7%	-4.7%	-5.18%	-8.46%	5.83%	9.07%	-4.23%	4.25%	8.97%	-2.83%
